# Source: PubChem (several laboratories)
# LGR2 inh: blocks bursicon-induced cAMP signaling via Drosophila LGR2; AID 720647; HEK293 LGR2, CRE-luciferase, bursicon-stimulated, 4 h; inhibition, % at 9.99 µM; actives 0.35% (n = 380,000);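 active = drop in luminescence signal, shown as inhibition above about 50% in the replicate tests, limit read from the data, passing the limit was not always enough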;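 also: agonist challenge used bursicon conditioned medium at about half maximal strength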
# KKLEB tox: CF airway cell cytotoxicity counter-screen; KKLEB CF airway cells viability, ATPlite luminescence, overnight; active compounds read low; cells stimulated with P. aeruginosa culture filtrate; activity change (cytotoxicity), % at 5 µM; actives 0.36% (n = 360,000);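 active = corrected activity change at or below -50% at 5 µM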
# iPSC survival up: enhancers of human iPSC single-cell survival; survival enhancement, % at 20 µM; hiPSC single-cell survival, ATPlite luminescence; 100% = ROCK inhibitor wells, 0% = DMSO; actives 0.044% (n = 360,000); in the data active = survival enhancement above about 18%;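 also: cells exposed to compounds for 16 hours before the ATP read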
# HIF-2a block: HIF-2a inhibition. 786-0 RCC cells HIF-2a reporter, luciferase luminescence, overnight. inhibition, % at 18.8 µM. actives 0.72% (n = 360,000). AID 624352;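 active = inhibition of the luminescence signal of 40% or more relative to plate controls, in a single-dose primary screen at 18.75 µM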
# CF NFkB inh: cystic fibrosis NF-kB activation inhibition. actives 0.86% (n = 360,000). inhibition, % at 5 µM. AID 588850. KKLEB NF-kB-GFP reporter, PAF-induced, GFP fluorescence overnight;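 active = at least 50% inhibition at 5 µM, scaled per plate between neutral and stimulator controls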;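 also: PAF is a Pseudomonas aeruginosa culture filtrate used as stimulus; plate controls were PAF-stimulated DMSO wells for no effect and unstimulated DMSO wells for full effect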
# TWEAK-Fn14 inh: TWEAK-Fn14 signaling inhibition; TWEAK-stimulated Fn14 reporter cells, luciferase luminescence, 8 h; actives 2% (n = 360,000); inhibition, % at 10 µM; AID 1159606; in the data active = inhibition above about 50%
# CF NFkB conf: confirmation of cystic fibrosis induced NF-kB inhibitors; inhibition, % at 5 µM; KKLEB CF airway cells, PAF-induced NF-kB-GFP fluorescence, overnight; shares compounds with CF NFkB inh; actives 64% (n = 1,300); in the data active = inhibition above about 40%;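 also: stimulus PAF is a Pseudomonas aeruginosa filtrate and not platelet activating factor; plate controls were DMSO wells with stimulus for no effect and unstimulated DMSO wells for full effect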
# The depositor's hits bear a star; . = not tested or not shown. Sampled rows, rich in hits. Any-hit rate of the full collection: about 2.3%.
SMILES,LGR2 inh,KKLEB tox,iPSC survival up,HIF-2a block,CF NFkB inh,TWEAK-Fn14 inh,CF NFkB conf
C[C@@H]1CN([C@H](C)CO)S(=O)(=O)c2ccc(C3=CCCC3)cc2O[C@H]1CN(C)S(C)(=O)=O,-1,.,.,.,.,.,.
CC1CCCCN1S(=O)(=O)c1ccc(C(=O)Nc2ccccc2-c2nc3ccccc3[nH]2)cc1 (stereo not drawn),10,-4,-2,10,22,53*,.
CCC(=O)N1CC(=O)N2[C@H](CO)[C@H](c3ccc(C#Cc4cccc(OC)c4)cc3)[C@@H]2C1,13,.,.,.,.,.,.
O=C1NC(c2cccc3ccccc23)Nc2ccc(Cl)cc21 (stereo not drawn),-13,-26,-2,2,52*,49,84*
CCC(Oc1ccccc1)C(=O)Nc1nnc(C)s1 (stereo not drawn),.,4,4,3,-3,3,.
C[C@@H](NC(=O)C[C@H]1C=C[C@@H](NC(=O)Cc2ccccn2)[C@@H](CO)O1)c1ccccc1,-5,.,.,.,.,.,.
Cc1noc(C)c1S(=O)(=O)Nc1ccc2c(c1)CC(=O)N([C@H](C)CO)C[C@@H](C)[C@@H](CN(C)Cc1ccc(C(=O)Nc3ccccc3N)cc1)O2,-8,.,.,.,.,.,.
CCN1[C@@H]2c3ccc(-c4ccccc4)c(=O)n3C[C@@H]2[C@@H](CO)[C@@H]1C(=O)NCc1ccccc1,-9,.,.,.,.,.,.
CCOC(=O)c1cnc2ccc(C(=O)OC)cc2c1Nc1ccc(C(=O)O)cc1,-20,-2,0,12,7,12,.
O=C(CN1C(=O)CCC1=O)Nc1nc(-c2nc3ccccc3s2)cs1,-54,0,1,-260,71*,83*,92*
NC1(C(=O)O)CSSC1,-9,3,-2,-122,62*,13,57*
C[C@H](CO)N1C[C@H](C)[C@H](CN(C)C(=O)C2CCC2)Oc2ncc(Br)cc2C1=O,-9,.,.,.,.,.,.
COc1ccc(S(=O)(=O)N(C)C[C@@H]2OCCCC[C@@H](C)Oc3ccc(NS(=O)(=O)c4ccc(F)cc4)cc3C(=O)N([C@@H](C)CO)C[C@@H]2C)cc1,-6,.,.,.,.,.,.
C[C@@H]1CN([C@H](C)CO)C(=O)c2cc(NC(=O)Nc3cccc4ccccc34)ccc2O[C@H]1CN(C)Cc1ccc(-c2ccccc2)cc1,24,.,.,.,.,.,.
Cc1nn(-c2ccccc2)c(N2CCCC2)c1/C=N/NC(=O)c1cc(-c2ccccc2)nc2ccccc12,10,-8,-1,20,55*,21,66*
O=C(Nc1nc2c(Cl)cccc2s1)c1ccc([N+](=O)[O-])o1,9,1,0,-154,-25,14,.
COc1ccccc1-c1ccc2c(c1)C(C)(Cc1ccc(Cl)cc1)C(=O)N2 (stereo not drawn),.,-1,2,-14,12,0,.
CO[C@@H]1CN(C)C(=O)c2ccc(NC(=O)c3cc(C)on3)cc2OC[C@@H](C)N(C(=O)C2CC2)C[C@H]1C,-6,.,.,.,.,.,.
CC(C)(C)OC(=O)NCCCCCNC(=O)c1[nH]cnc1C(=O)Nc1ccccc1,13,4,2,13,0,33,.
C=C(c1ccc2nc(NC(=O)OC)[nH]c2c1)c1cccs1,-91,-14,1,-198,62*,34,96*
COc1ccc2c3c([nH]c2c1)[C@@H](CO)N(Cc1ccc(F)cc1)CC31CN(C(=O)NC(C)C)C1,8,.,.,.,.,.,.
CN1C(=O)c2cc(NS(=O)(=O)c3ccccc3Cl)ccc2OC[C@@H]2O[C@@H](CC(=O)O)CC[C@H]21,-13,.,.,.,.,.,.
O=C(O)c1ccc(-n2ncc(Cl)c(Cl)c2=O)cc1,.,-45,0,-14,74*,11,-39
Cc1ccc(NC(=O)Nc2cccc([N+](=O)[O-])c2)cc1F,-15,-48,-1,-241,65*,79*,52*
Cc1cc(C)c(C#N)c(SCC(=O)c2ccc(Cl)cc2Cl)n1,18,-5,-1,-16,72*,57*,67*
SMILES,LGR2 inh,KKLEB tox,iPSC survival up,HIF-2a block,CF NFkB inh,TWEAK-Fn14 inh,CF NFkB conf
CCOC(=O)N1CCc2c(sc(NC(=O)CN3CCOCC3)c2C(=O)Nc2ccccc2)C1,46,-9,0,18,57*,23,-1
Cc1cc2nc(-c3ccc(SCc4ccccc4C#N)nc3)[nH]c2cc1C,-31,-11,-2,-161,4,58*,.
COc1ccc(-c2cn[nH]c2-c2ccc(O)cc2O)cc1,16,8,2,19,70*,74*,94*
C[C@@H](NC(=O)C[C@@H]1CC[C@@H](NC(=O)C2CC2)[C@H](CO)O1)c1ccccc1,-11,.,.,.,.,.,.
COc1ccc(C(=O)OCC(=O)N2CCCCC2)cc1[N+](=O)[O-],0,12,0,-1,-16,13,.
C[C@H](CO)N1C[C@H](C)[C@@H](CN(C)C(=O)Nc2ccc3c(c2)OCO3)Oc2c(NC(=O)Nc3ccc(C(F)(F)F)cc3)cccc2C1=O,.,-18,-2,-20,80*,24,91*
O=C(NCc1ccccc1)C1=C[C@H](c2csc3ccccc23)C[C@H](OCc2ccc(CO)cc2)O1,16,-48,1,23,53*,33,60*
CC(C)(C)c1nc(NC(=O)Nc2ccccc2)sc1Br,2,-49,-2,-299,69*,61*,65*
Cc1nc([N+](=O)[O-])c(Sc2nc3ccccc3n2C)n1Cc1ccccc1,20,-34,-3,14,65*,34,56*
CCOc1ccc(-n2c(C)c(C(C)=O)c3cc(O)ccc32)cc1,14,2,0,32,57*,64*,84*
C[C@H](CO)N1C[C@H](C)[C@@H](CN(C)Cc2ccc(C(=O)O)cc2)OCCCC[C@H](C)Oc2ccc(NS(=O)(=O)c3cccs3)cc2C1=O,4,.,.,.,.,.,.
O=C(Nc1cccc(Cl)c1)Nc1cc(S(=O)(=O)N2CCCCC2)ccc1Cl,34,-46,0,-22,50*,84*,75*
Cn1nccc1C(=O)Nc1cc(Cl)ccc1Cl,1,12,0,14,70*,1,38
CCC(C)Sc1ccc(-c2nc3ccc(C)cn3c2NCc2ccccc2)cc1OC (stereo not drawn),.,-26,-2,-200,30,-5,.
CN(Cc1ccccc1)c1ccc(C(CC(N)=O)NC(=O)c2ccccc2)cc1[N+](=O)[O-] (stereo not drawn),13,-1,-6,22,-5,2,.
COc1ccc2ncn(-c3ccccc3)c2c1,.,-6,-2,12,58*,30,57*
